Most compounds without a hit are left out; they make up all but 0.65% or so of the library.
BJeLR lethal: BJeLR cell viability loss; hit rate 0.17% among 300,000; inhibition, % (test concentration not listed); BJeLR (HRASV12) viability, CellTiter-Glo ATP luminescence, 48 h; in the data active = inhibition above about 50%
Sa ugtP lethal: growth inhibition of S. aureus ugtP deletion strain; hit rate 0.54% among 330,000; growth inhibition, % (test concentration not listed); AID 1259309; S. aureus RN4220 ugtP deletion, OD600 growth, 16 h; in the data active = growth inhibition above about 68%;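 note: plate controls were untreated wells for no effect and antibiotic for full effect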
RN4220 kill: kills Staphylococcus aureus RN4220 | S. aureus RN4220 growth, OD600, 16 h | inhibition, % (no concentration beside the values) | hit rate 0.33% among 330,000; in the data active = inhibition above about 85%;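 note: plate controls were untreated cells for no effect and reference antibiotic for full effect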
Starred values were filed as active, the others as inactive; · = no result shown.

SMILES | BJeLR lethal | Sa ugtP lethal | RN4220 kill
Oc1c(Cl)cc(Cl)c2cccnc12 | -2 | 41 | 56
COc1ccc(-n2c(SCC(=O)Nc3ccc(C(=O)O)cc3)nnc2-c2cccs2)cc1 | -2 | 10 | 5
CCN(CC)S(=O)(=O)c1ccc(NC(=S)NC(=O)C(C)C)cc1 | -20 | 32 | -6
O=C1NC(=O)/C(=C/c2ccc(-c3cc(C(=O)O)ccc3Cl)o2)S1 | 2 | 4 | 6
NC(=O)c1sc2nnc(-c3ccccc3)c(-c3ccccc3)c2c1N | 3 | 84* | 2
COCCN=C1N[C@@H](c2cccc(C(F)(F)F)c2)C(C(=O)OC)=C(C)N1Cc1ccccc1 | 6 | · | ·
C1=CCC(/C=N/n2cnnc2)CC1 (stereo not given) | 3 | · | ·
OC(CNCc1ccccc1)c1ccc(Cl)cc1 (stereo not given) | · | -4 | 1
CCOc1ccc2c(c1)c(N=O)c(O)n2C | 9 | 90* | 4
Cc1ccc([C@H]2C(C(=O)O)=CC[C@@H](c3ccc(Cl)cc3)N2S(=O)(=O)c2ccc(C)cc2)cc1 | · | 7 | 15
CCCNC1=C(C)C(=O)C2=C(C1=O)C(COC(N)=O)[C@]1(OC)C3NC3CN21 (stereo not given in full) | 14 | 97* | 99*
CCn1c(O)c(C2=c3ccccc3=NC2=O)c2cc(Br)ccc21 | 4 | 101* | 100*
COC(=O)Cn1c2ccccc2c2nc(=O)cc(C)n21 | 4 | 1 | 1
CSc1nc(Cl)c(Cc2ccc(OC(C)C)cc2)c(N(C)C)n1 | 1 | 94* | -13
Cc1ccc(C)c(S(=O)(=O)N2C(=S)NC(=O)C2CC(C)C)c1 (stereo not given) | -3 | -4 | 12
O=C(Nc1ccc(OC(F)F)cc1)Nc1cccc(C(F)(F)F)c1 | 6 | 90* | 82
O=C(NCC(c1cccnc1)N1CCOCC1)c1ccco1 (stereo not given) | -5 | 0 | 1
Cc1ccc(-c2nn(CC(=O)NCc3cc(-c4nn(C)c(=O)c5ccccc45)ccc3C)c(=O)c3ccccc23)cc1 | 125* | -6 | 1
COc1cc2cc(-c3ccc(OC)c(OC)c3C)nc(N)c2cc1OC | 13 | -7 | -2
CC(=O)c1sc2nc(-c3cccs3)ccc2c1N | -7 | -16 | -1
COc1ccc(-c2oc3ccc(-c4cc(OC)c(OC)c(OC)c4)cc3c2-c2ccc(OC)cc2)cc1 | 6 | 4 | 11
COc1ccc(C(=O)c2ccc(Cl)cc2)cc1 | 2 | 6 | 14
NC1CCN(c2nc3c(cc2F)c(=O)c(C(=O)O)cn3-c2ccc(F)cc2F)C1 (stereo not given) | -10 | 99* | 100*
Cc1ccc(C)c(C(=O)c2ccccc2NC(=O)c2ccccn2)c1 | 2 | 34 | 0
COc1cc(NC(=O)c2cc3ccccc3cc2O)c(OC)cc1Cl | 15 | 4 | -2
SMILES | BJeLR lethal | Sa ugtP lethal | RN4220 kill
CCOC(=O)c1ccc2c(c1)n(CC)c(/C=C/N(C)c1ccccc1)[n+]2CC | 9 | 6 | 19
CCN1/C(=C/c2sc(-c3ccccc3C)c[n+]2C)Sc2ccccc21 | 17 | 101* | 100*
CCN1CCN(C(=O)NC(C(=O)NC2C(=O)N3C(C(=O)O)=C(CSc4nnnn4C)CSC23)c2ccc(O)cc2)C(=O)C1=O (stereo not given) | · | 100* | 101*
O=C1C=C(Nc2ccccc2O)c2ccccc2C1=O | -5 | 71 | 77
COc1ccc(N2CCN(C(=O)c3ccc(CS(=O)Cc4ccc(C)cc4)o3)CC2)cc1 (stereo not given) | -8 | 96* | -7
CN1C(=O)N(C)C(=O)C2(Cc3cc(N)ccc3N3CCN(c4ccccc4F)CC32)C1=O (stereo not given) | 0 | · | ·
CC1=NN(c2ccc(C)cc2)C(=O)/C1=C/c1ccc(-c2cc([N+](=O)[O-])ccc2O)o1 | 0 | 85* | 39
O=C(NC(CO)Cc1ccc([N+](=O)[O-])cc1)C(Cl)Cl (stereo not given) | -3 | 99* | 94*
CCOC(=O)c1c(NC(=O)c2cccnc2)sc(C)c1C | 1 | -9 | 19
CCCCCCCCn1ccc(=N)cc1 | 21 | 14 | 4
O=C(Nc1ccc2nc3n(c(=O)c2c1)CCCCC3)c1cc([N+](=O)[O-])ccc1F | 8 | · | ·
CCCCOc1cccc(C(=O)NC(=S)Nc2ccc(Cl)c(C(=O)O)c2)c1 | 4 | -12 | 13
COc1ccc(NC(=O)CCc2nnc3ccc(NCc4ccco4)nn23)cc1 | -6 | 3 | 3
Cc1cccc(CSC(Nc2ccc(F)cc2)=C(C#N)C#N)c1 | 19 | 97* | 100*
Cc1c(NC(=S)NC(=O)Cc2ccccc2)cccc1C(=O)O | 3 | 5 | 1
O=C(c1cccc2ccccc12)n1nnc2ccccc21 | -1 | · | ·
O=C(NC1CCCC1)C1C2C=CC3(CN(Cc4cccs4)C(=O)C13)O2 (stereo not given) | 1 | 12 | 3
COc1ccc2c(c1)[nH]c1c(=O)n(N=Cc3ccc(OC)c(CN4CCCC4)c3)cnc12 | · | 10 | 1
COC(=O)C1=C(C)N(Cc2ccccc2)C(=NCc2cccc(C(F)(F)F)c2)N[C@H]1c1cccc(F)c1 | 99* | · | ·
O=C(N/C(=C/c1cccnc1)C(=O)N1CCCCCC1)c1cccc(Br)c1 | -8 | 0 | 4
C=CCOC(=O)C1=C(C)NC(SC)=C(C#N)C1c1ccc(OCC)cc1 (stereo not given) | 4 | 91* | -2

From PubChem
